Source: PubChem (Broad Institute)
STK33 inh: inhibitors of human STK33 kinase; Q9BYT3; ADP-Glo luminescence, MBP substrate; inhibition, % at 12.5 µM; 27,000 tested, 0.44% active; in the data active = inhibition above about 20%; inconclusive = no clear call, values can overlap the other calls
Target sequence (Q9BYT3 whole entry, looked up): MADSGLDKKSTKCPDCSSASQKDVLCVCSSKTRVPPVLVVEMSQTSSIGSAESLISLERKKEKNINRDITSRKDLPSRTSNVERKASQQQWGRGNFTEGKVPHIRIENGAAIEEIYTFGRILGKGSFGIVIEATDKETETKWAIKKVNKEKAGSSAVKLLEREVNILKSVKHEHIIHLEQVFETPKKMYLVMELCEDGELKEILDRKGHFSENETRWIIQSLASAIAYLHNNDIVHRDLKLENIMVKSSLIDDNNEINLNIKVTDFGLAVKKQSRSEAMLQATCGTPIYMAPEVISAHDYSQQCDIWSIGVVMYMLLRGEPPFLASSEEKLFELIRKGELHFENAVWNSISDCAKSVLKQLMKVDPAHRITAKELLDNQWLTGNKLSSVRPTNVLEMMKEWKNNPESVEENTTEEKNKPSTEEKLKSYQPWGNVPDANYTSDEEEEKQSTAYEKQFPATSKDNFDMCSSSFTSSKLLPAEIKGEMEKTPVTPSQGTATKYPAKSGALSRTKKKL
PD-1 reversal: activators reversing PD-1 mediated T-cell inhibition; 29,000 tested, under 10 active; activation, % (no concentration beside the values); primary human CD4 T cells, PD-L1 beads, CellTiter-Glo 96 h; call rule not given here;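 note: 0% = median vehicle wells and 100% = positive control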
NOMO-1 viab: STK33 inhibitor candidate reducing NOMO-1 cell viability | 37,000 tested, 7.5% active | AID 2330 | inhibition, % (test concentration not listed) | NOMO-1 AML viability, CellTiter-Glo luminescence, 72 h; in the data active = inhibition above about 80%; inconclusive = no clear call, values can overlap the other calls
* hit, by the source's call; ? = inconclusive; / = not tested or not shown. Only a selection was taken, and hits are over-represented in it overall.

SMILES	STK33 inh	PD-1 reversal	NOMO-1 viab
N#Cc1c(NC(=O)COc2ccc(C(=O)Nc3cc(Cl)ccc3Cl)cc2)sc2c1CCC2	-1	/	32
CC(C(=O)Nc1cccc2ccccc12)N(c1ccc(Cl)cc1)S(C)(=O)=O (centres undefined)	4	-3	14
C[C@H]1CN([C@@H](C)CO)C(=O)c2cc(NC(=O)Nc3ccc(C(F)(F)F)cc3)ccc2O[C@H]1CN(C)C(=O)Nc1ccc(C(F)(F)F)cc1	/	-2	120*
COc1ccc(S(=O)(=O)Nc2ccc3c(c2)C(=O)N([C@H](C)CO)C[C@H](C)[C@H](CN(C)Cc2ccc(Cl)c(Cl)c2)O3)cc1	3	-1	73
Cn1c(SCC(=O)n2c3c(c4ccccc42)CCCC3)nnc1-c1cccc([N+](=O)[O-])c1	0	-1	-21
COc1ccc(NC(=O)Nc2cccc3c2O[C@@H](CN(C)Cc2ccc(Oc4ccccc4)cc2)[C@@H](C)CN([C@H](C)CO)C3=O)cc1	/	-4	117*
Cc1cc(C)c(NC(=O)CSc2nnc(-c3ccncc3)n2C)c([N+](=O)[O-])c1	-3	2	28
C[C@@H]1CN([C@@H](C)CO)C(=O)c2cccc(NC(=O)c3nc4ccccc4s3)c2O[C@H]1CN(C)S(=O)(=O)c1ccc(Cl)cc1	/	-3	93*
Cc1ccc(S(=O)(=O)Nc2ccc3c(c2)C(=O)N([C@H](C)CO)C[C@H](C)[C@H](CN(C)Cc2ccc(-c4ccccc4)cc2)O3)cc1	1	3	47
Cc1ccc(S(=O)(=O)Nc2ccc3c(c2)CC(=O)N([C@@H](C)CO)C[C@@H](C)[C@@H](CN(C)Cc2ccc(Cl)c(Cl)c2)O3)cc1	6	-3	83*
C=CCNC(=O)[C@@H]1[C@H]2C(=O)O[C@H](c3ccccc3)[C@H](c3ccccc3)N2[C@H](c2ccc(OCCO)cc2)[C@@]12C(=O)Nc1ccc(C#Cc3ccc(OC)cc3)cc12	15	/	/
CNC(=O)[C@H]1O[C@@H](n2cnc3c(NCc4cccc(I)c4)ncnc32)C(O)[C@H]1O (some centres undefined)	0	/	10
COC(=O)c1ccccc1NC(=O)CSc1nnnn1-c1ccccc1OC	-1	2	-26
COc1cccc(NC(=O)CCCC(=O)O)c1	-1	/	/
Cc1ccc(-c2nc3ccccc3s2)cc1NC(=O)COc1ccc(Cl)cc1	1	/	36
CCOC(=O)c1nc2c(o1)NC(N)=C(C#N)C2c1ccc(Cl)cc1 (centres undefined)	/	0	95*
Cc1cc(C)nc(Nc2ncc(O)n2-c2ccc(Cl)c(Cl)c2)n1	/	1	-1
N=c1n(CC(=O)c2ccco2)c2ccccc2n1Cc1ccccc1	1	1	37
CCc1ccccc1NC(=O)CSc1ncnc2sc(C)c(C)c12	8	0	22
Cc1nnc(SCC(=O)Nc2cccc(C(F)(F)F)c2)s1	4	4	8
Cc1ccc(OCC(=O)Nc2ccc3oc(-c4cccnc4)nc3c2)cc1C	1	/	20
COc1cc(NC(=O)COc2ccc(Cl)cc2Cl)ccc1NC(=O)c1ccccc1Cl	0	2	39
Cc1cccc(C)c1NC(=O)CN(C1CCCCC1)S(=O)(=O)c1ccc(Cl)cc1	4	0	12
COc1ccccc1NC(=O)COc1ccc(C(=O)Nc2cccc(C(F)(F)F)c2)cc1	0	5	26
C[C@H](CO)N1C[C@H](C)[C@H](CN(C)Cc2ccccc2)Oc2c(NC(=O)Nc3ccc4c(c3)OCO4)cccc2C1=O	/	0	84*
SMILES	STK33 inh	PD-1 reversal	NOMO-1 viab
C[C@@H]1CN([C@H](C)CO)C(=O)c2cc(NC(=O)Cc3cn(C)c4ccccc34)ccc2O[C@H]1CN(C)C(=O)Nc1cccc2ccccc12	0	0	8
C[C@H]1CN([C@@H](C)CO)C(=O)c2cc(NC(=O)C3CCCCC3)ccc2O[C@H]1CN(C)Cc1ccncc1	-2	-1	97*
O=C(Nc1cccc(C(F)(F)F)c1)c1cc([N+](=O)[O-])ccc1NCc1cccnc1	-3	/	37
COc1ccc(S(=O)(=O)Nc2ccc3c(c2)C(=O)N([C@@H](C)CO)C[C@@H](C)[C@H](CN(C)Cc2ccc(C(=O)Nc4ccccc4N)cc2)O3)cc1	/	-1	40
C[C@H](CO)N1C[C@H](C)[C@@H](CN(C)Cc2ccc(-c3ccccc3)cc2)Oc2ccc(NC(=O)C3CCCCC3)cc2C1=O	-1	0	29
O=C(O)CCC1OC(=O)C(=O)C1c1ccccc1 (centres undefined)	-2	/	/
COc1ccccc1NC(=O)Cn1cc(C(=O)c2ccccc2F)c2ccccc21	2	1	29
COc1ccc(CN(C)C[C@@H]2Oc3c(NC(=O)Nc4ccc(C(F)(F)F)cc4)cccc3C(=O)N([C@@H](C)CO)C[C@H]2C)cc1	/	-8	116*
C[C@H]1CN([C@@H](C)CO)C(=O)Cc2cc(NS(=O)(=O)c3ccccc3)ccc2O[C@H]1CN(C)Cc1ccc(-c2ccccc2)cc1	3	1	31
O=C(CN1C(=O)C2C3C=CC(C4CC34)C2C1=O)Nc1ccc(Oc2ccccc2Cl)cc1 (centres undefined)	2	/	-1
Cc1cc(C(=O)Nc2cccc3c2O[C@H](CN(C)Cc2ccc(-c4ccccc4)cc2)[C@@H](C)CN([C@H](C)CO)C3=O)n(C)n1	/	-1	89*
O=CN/C=C\c1ccc(O)cc1	-3	1	31
COc1cc(C2NC(=O)NC(c3ccccc3)=C2C(=O)c2ccccc2)cc(Cl)c1OCC(N)=O (centres undefined)	5	-5	5
O=C(/C=C/c1ccc(O)c(O)c1)O[C@@H]1C[C@](O)(C(=O)O)C[C@@H](O)[C@H]1O	-20	/	16
CC(CC(O)C1OC1(C)C)[C@@H]1CCC2(C)C3=CCC4C(C)(C)C(=O)CCC4(C)C3CC[C@@]12C (some centres undefined)	3	/	101*
COc1ccccc1NC(=O)C(Cc1ccccc1)N1C(=O)C2C3c4ccccc4C(c4ccccc43)C2C1=O (centres undefined)	-2	0	92*
CC(=O)Nc1cccc(-c2nn3c(C)nnc3s2)c1	/	1	25
N#Cc1c(NC(=O)CSc2ncccn2)sc2c1CCCC2	2	-1	27
CSc1nc(-c2cccnc2)nc(-c2ccc(OC(F)(F)F)cc2)c1C#N	/	0	12
C[C@@H]1CN([C@H](C)CO)C(=O)c2cc(NC(=O)Cc3cn(C)c4ccccc34)ccc2O[C@@H]1CN(C)Cc1ccccc1	/	0	45
COc1ccc(S(=O)(=O)Nc2cc(C)cc(C)c2)cc1	/	0	96*
On1onc2c3cc(-c4ccccc4)nc3ccc21	/	-3	115*
Cc1ccccc1NC(=O)CSc1nc2cc3ccccc3cc2[nH]1	3	/	115*
C[C@H]1CN([C@@H](C)CO)C(=O)c2cc(NC(=O)Cc3cn(C)c4ccccc34)ccc2O[C@H]1CN(C)Cc1ccccc1	1	0	84*
Cc1oc2c(c1C(=O)NCCc1ccccc1)C(=O)c1ccccc1C2=O	/	0	32
